Laboratory results taken from the antibiotic and cytotoxicity screens of Wong et al. (2023).
In all, about 39,000 compounds went through this assay and about 3,300 (8.5%) were called active. The list comes from a sample in which actives are over-represented; it also holds similar structures and randomly drawn compounds.

Test system: HepG2
Experiment: cytotoxicity call (relative viability < 0.9)
Settings: 10 µM

| SMILES | cytotoxicity call |
| --- | --- |
| CC(C)(C)NC(=O)[C@@H]1CN(Cc2cccnc2)CCN1C[C@@H](O)C[C@@H](Cc1ccccc1)C(=O)N[C@@H]1c2ccccc2C[C@@H]1O | inactive |
| CN(C)C(=O)N1C[C@@H]2[C@@H](C1)C(=O)N(C)C21CCN(S(C)(=O)=O)CC1 | inactive |
| COc1ccc(NC(=O)N(C)C[C@H]2OCCCC[C@H](C)Oc3ccc(NS(=O)(=O)c4ccc(C)cc4)cc3C(=O)N([C@H](C)CO)C[C@@H]2C)cc1 | inactive |
| COc1cccc(OC)c1C(=O)NC1C(=O)N2C1SC(C)(C)C2C(=O)[O-].[Na+] (stereo not given) | inactive |
| CC(CC(=O)C1OC1(C)C)C1C(=O)CC2(C)C3=CCC4C(C)(C)C(OC5OCC(O)C(O)C5O)CCC45CC35C(O)CC12C (stereo not given) | active |
| C[C@H]1CN([C@@H](C)CO)C(=O)c2cc(NS(=O)(=O)c3ccc(F)cc3)ccc2O[C@@H]1CN(C)Cc1ccc(Cl)c(Cl)c1 | active |
| C[C@H](CO)N1C[C@H](C)[C@H](CN(C)S(=O)(=O)c2ccc(F)cc2)Oc2ccc(NS(=O)(=O)c3ccc(F)cc3)cc2CC1=O | inactive |
| CCO[C@H]1OC(C(N)=O)=C[C@@H](C)[C@@H]1CCCO | inactive |
| C[C@H]1CN([C@@H](C)CO)C(=O)Cc2cc(NC(=O)CCC(F)(F)F)ccc2O[C@H]1CN(C)Cc1ccc(Oc2ccccc2)cc1 | inactive |
| C[C@@H]1CN([C@H](C)CO)S(=O)(=O)c2ccc(C#Cc3cccc(F)c3)cc2O[C@@H]1CN(C)CC1CC1 | inactive |
| O=C(C[C@H]1C=C[C@@H](NS(=O)(=O)c2ccccc2F)[C@H](CO)O1)NCCCN1CCOCC1 | inactive |
| CCCCCCCCCCCCCCCCCCCCCCCCCCCCO | inactive |
| CCc1nc2ccc(C(=O)NCc3ccccc3OC)cn2c1N(CC)Cc1cccc(Br)c1 | inactive |
| C[C@H](CO)N1C[C@H](C)[C@H](CN(C)S(=O)(=O)c2cccs2)Oc2ccc(NC(=O)c3ccncc3)cc2C1=O | inactive |
| CC(C)(O)[C@H]1CC[C@@](C)([C@H]2[C@@H](O)C[C@@]3(C)[C@@H]4C[C@H](O[C@@H]5O[C@H](CO)[C@@H](O)[C@H](O)[C@H]5O)[C@H]5C(C)(C)[C@@H](O[C@@H]6OC[C@@H](O)[C@H](O)[C@H]6O)CC[C@@]56C[C@@]46CC[C@]23C)O1 | inactive |
| O=c1c(O)c(-c2ccccc2)oc2ccccc12 | inactive |
| C[C@H](CO)N1C[C@H](C)[C@@H](CN(C)S(=O)(=O)c2ccc(F)cc2)Oc2ccc(NS(=O)(=O)c3cccs3)cc2CC1=O | inactive |
| C[C@@H]1CN([C@@H](C)CO)C(=O)c2cc(NC(=O)Nc3cccc4ccccc34)ccc2O[C@@H](C)CCCCO[C@@H]1CN(C)CC1CCCCC1 | active |
| C[C@@H]1CN([C@H](C)CO)C(=O)c2cc(NS(=O)(=O)c3cccs3)ccc2O[C@@H](C)CCCCO[C@H]1CN(C)Cc1ccc2c(c1)OCO2 | inactive |
| C=CCNS(=O)(=O)c1cccc2nonc12 | inactive |
| Nc1ccc(C(=O)O)c(O)c1 | inactive |
| C[C@H]1O[C@@H](O[C@H]2[C@@H](O)C[C@H](O[C@H]3[C@@H](O)C[C@H](O[C@H]4CC[C@@]5(C)[C@H](CC[C@@H]6[C@@H]5C[C@@H](O)[C@]5(C)[C@@H](C7=CC(=O)OC7)CC[C@]65O)C4)O[C@@H]3C)O[C@@H]2C)C[C@H](O)[C@@H]1O | active |

| SMILES | cytotoxicity call |
| --- | --- |
| C[C@H](CO)N1C[C@H](C)[C@@H](CN(C)S(=O)(=O)c2cccs2)Oc2c(NC(=O)CCCN(C)C)cccc2C1=O | inactive |
| CN1C(=O)c2cc(NC(=O)c3ccc(F)c(F)c3)ccc2OC[C@H]2O[C@@H](CC(=O)N3CCOCC3)CC[C@@H]21 | inactive |
| O=C(CN1CCOCC1)NCC[C@H]1CC[C@@H](NC(=O)Cc2ccccn2)[C@@H](CO)O1 | inactive |
| Cc1noc(C)c1S(=O)(=O)Nc1ccc2c(c1)C(=O)N([C@H](C)CO)C[C@H](C)[C@@H](CN(C)Cc1ccc(Cl)c(Cl)c1)OCCCC[C@@H](C)O2 | inactive |
| C[C@H](CO)N1C[C@H](C)[C@@H](CN(C)Cc2ccc(-c3ccccc3)cc2)Oc2ccc(NC(=O)Cc3cn(C)c4ccccc34)cc2C1=O | inactive |
| N#CCCn1c(CC(N)=O)nc2ccccc21 | inactive |
| CN1C[C@]2(CCN(C(=O)c3cn(CCN4CCNCC4)nn3)C2)OC1=O | inactive |
| COc1cc(C(=O)NCCCN2CCCN(CCCNC(=O)c3cc(OC)c(OC)c(OC)c3)CC2)cc(OC)c1OC | inactive |
| COc1ccccc1C(=O)Nc1ccc2c(c1)C(=O)N(C)[C@H]1CC[C@H](CC(=O)NCc3ccc(Cl)c(Cl)c3)O[C@H]1CO2 | active |
| C[C@@H]1CCCCO[C@H](CN(C)Cc2ccc(C(F)(F)F)cc2)[C@H](C)CN([C@@H](C)CO)C(=O)c2cc(NC(=O)C3CCCCC3)ccc2O1 | active |
| Cc1ccc(S(=O)(=O)N2C[C@H](O)COC[C@@H]3O[C@@H](CC(=O)NCc4ccc5c(c4)OCO5)CC[C@H]32)cc1 | inactive |
| C[C@H]1CN([C@@H](C)CO)C(=O)c2cccc(NS(=O)(=O)c3ccc(F)cc3)c2O[C@H]1CN(C)C(=O)Nc1ccc(C(F)(F)F)cc1 | inactive |
| C[C@@H]1CN([C@H](C)CO)C(=O)c2cc(NC(=O)Nc3ccc(F)cc3)ccc2O[C@H]1CN(C)C(=O)Nc1ccc(C(F)(F)F)cc1 | inactive |
| C[C@@H]1CN([C@@H](C)CO)C(=O)Cc2cc(NC(=O)Cn3cnnn3)ccc2O[C@@H]1CN(C)Cc1ccc(-c2ccccc2)cc1 | inactive |
| C[C@@H]1CN([C@@H](C)CO)C(=O)c2cc(N(C)C)ccc2O[C@@H](C)CCCCO[C@@H]1CN(C)S(=O)(=O)c1cn(C)cn1 | inactive |
| C[C@@H]1CCCCO[C@H](CN(C)S(=O)(=O)c2ccc(Cl)cc2)[C@@H](C)CN([C@@H](C)CO)C(=O)c2cc(NC(=O)CCC(F)(F)F)ccc2O1 | inactive |
| C[C@@H]1CN([C@@H](C)CO)C(=O)Cc2cc(NC(=O)Cn3cnnn3)ccc2O[C@@H]1CN(C)C(=O)Nc1ccc2c(c1)OCO2 | inactive |
| C[C@H](CO)N1C[C@H](C)[C@H](CN(C)S(C)(=O)=O)Oc2ccc(NC(=O)Cc3ccccc3)cc2C1=O | inactive |
| C=CCOC(=O)[C@H]1[C@@H]2C(=O)O[C@@H](c3ccccc3)[C@@H](c3ccccc3)N2[C@@H](c2ccc(OCCOC(=O)[C@H]3C[C@H]4C(=O)N[C@@H](CC(C)C)C(=O)N4[C@H]3c3ccc(O)cc3)cc2)[C@]12C(=O)Nc1ccccc12 | inactive |
| C[C@H]1CN([C@@H](C)CO)C(=O)c2cc(NC(=O)Nc3ccc4c(c3)OCO4)ccc2O[C@H]1CN(C)Cc1ccc(Cl)c(Cl)c1 | inactive |
| C#CC1(OC(C)=O)CCC2C3CCC4=CC(=NO)CCC4C3CCC21CC (stereo not given) | active |
| C[C@@H]1CN([C@H](C)CO)C(=O)Cc2cc(NC(=O)Nc3ccc4c(c3)OCO4)ccc2O[C@H]1CN(C)Cc1ccc(Cl)c(Cl)c1 | inactive |

| SMILES | cytotoxicity call |
| --- | --- |
| COc1ccc(NC(=O)N(C)C[C@H]2OCCCC[C@H](C)Oc3ccc(NC(=O)Nc4cccc5ccccc45)cc3C(=O)N([C@@H](C)CO)C[C@H]2C)cc1 | inactive |
| CC(C)=CCC1=C(O)C(=O)c2ccccc2C1=O | inactive |
| CN(C)CCC(c1ccccc1)c1ccccn1.O=C(O)C=CC(=O)O (stereo not given) | inactive |
| COc1ccc(NC(=O)Nc2ccc3c(c2)C(=O)N([C@H](C)CO)C[C@@H](C)[C@H](CN(C)Cc2ccc(Oc4ccccc4)cc2)O3)cc1 | inactive |
| C[C@H]1CN([C@@H](C)CO)C(=O)c2cc(C3=CCCCC3)cnc2O[C@@H]1CN(C)C(=O)CN1CCOCC1 | inactive |
| CC(=O)c1cc2c(cc1O)OC(C)(C)C=C2 | inactive |
| CC1(C)CCC(c2ccc(Cl)cc2)=C(CN2CCN(c3ccc(C(=O)NS(=O)(=O)c4ccc(N[C@H](CCN5CCOCC5)CSc5ccccc5)c(S(=O)(=O)C(F)(F)F)c4)cc3)CC2)C1 | active |
| C[C@@H]1CN([C@@H](C)CO)C(=O)c2cc(NC(=O)NC3CCCCC3)ccc2O[C@@H](C)CCCCO[C@H]1CN(C)CC1CCCCC1 | active |
| COC1=C(OC)C(=O)C(C/C=C(\C)CC/C=C(\C)CC/C=C(\C)CC/C=C(\C)CC/C=C(\C)CC/C=C(\C)CC/C=C(\C)CC/C=C(\C)CC/C=C(\C)CCC=C(C)C)=C(C)C1=O | inactive |
| C[C@@H]1CCCCO[C@@H](CN(C)CC2CCCCC2)[C@H](C)CN([C@@H](C)CO)C(=O)c2cc(NC(=O)Cc3ccccc3)ccc2O1 | inactive |
| Cc1ccc(S(=O)(=O)Nc2ccc3c(c2)C(=O)N([C@H](C)CO)C[C@@H](C)[C@@H](CN(C)C(=O)c2ccccc2)OCCCC[C@@H](C)O3)cc1 | inactive |
| CCC(=O)N[C@H]1CC[C@H](CC(=O)OC)O[C@@H]1CO | inactive |
| Cc1ccc(S(=O)(=O)N(C)C[C@@H]2OCCCC[C@H](C)Oc3ccc(NC(=O)Cc4ccccc4)cc3C(=O)N([C@H](C)CO)C[C@@H]2C)cc1 | active |
| C[C@@H]1CCCCO[C@@H](CN(C)C(=O)Nc2cccc3ccccc23)[C@@H](C)CN([C@@H](C)CO)C(=O)c2cc(N(C)C)ccc2O1 | inactive |
| CCCNC(=O)N1C[C@H](O)COC[C@H]2O[C@@H](CC(=O)N3CCN(C)CC3)CC[C@@H]21 | inactive |
| CN1CCN(C(=O)[C@@H]2[C@@H](C(=O)O)[C@H]3CC[C@H]2O3)CC1 | inactive |
| O[C@H]1[C@H](O)[C@@H](O)[C@H](O)[C@@H](O)[C@H]1O | inactive |
| CC(C)N1C[C@H](C)[C@@H](CN(C)Cc2ccc(Oc3ccccc3)cc2)Oc2c(cccc2-c2nnc(-c3ccncc3)o2)C1=O | inactive |
| C[C@@H]1CCCCO[C@@H](CN(C)Cc2ccc3c(c2)OCO3)[C@H](C)CN([C@@H](C)CO)C(=O)c2cc(NC(=O)Nc3cccc4ccccc34)ccc2O1 | inactive |
| Cn1nc(CN2CCCC2=O)c2c1CNC2 | inactive |
| COC(=O)C(CCCN1C(=O)c2ccccc2C1=O)(NC(C)=O)c1nn[nH]n1 (stereo not given) | active |
